Hits are enriched below; roughly 1.2% of the tested compounds scored in any of these assays.
EPAC1 antagonist – antagonists of human EPAC1; EPAC1 GEF assay, Rap1b-BODIPY-GDP exchange fluorescence; hit rate 0.14% among 360,000; Potency, µM (doses to about 115 µM), for the others: at the top dose activity change, negative = inhibition, actives largely listed as inhibitors; O95398;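 further: plate controls were vehicle for no effect and positive control for full effect; nearly all actives have a fitted effect of over 50% in size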
USP1 inh – USP1/UAF1 (human) deubiquitinase inhibition. O94782. recombinant USP1/UAF1, Ub-Rhodamine cleavage fluorescence. Potency, µM (highest dose often 57.1 µM), inactives show top-dose activity change, negative = inhibition, hits mostly inhibitors. hit rate 0.23% among 390,000. AID 743255; further: on the % scale 0 is the no-effect control and ±100 the full control effect; nearly all actives have a fitted effect of over 60% in size
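USP1/UAF1 complex at 1 nM was preincubated with compound for 15 min at room temperature, then Ub-Rho substrate (150nM final) was added. Fluorescence (480/540 nm) was read kinetically, 6 reads every 60 seconds.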
EPAC1 agonist – activates human EPAC1 exchange factor; O95398; EPAC1 agonist qHTS, biochemical assay; response scale: 100% = response to 6.5 mM cAMP; Potency, µM (doses to about 154 µM), for inactives: at the top dose activation, most hits filed as activators; hit rate 0.073% among 360,000; further: nearly all actives have a fitted effect of over 60% in size
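Nucleotide exchange assay: 100 nM EPAC1 with 250 nM Rap1B loaded with BODIPY-GDP and 50 uM GDP, room temperature. Fluorescence (480/540 nm) read every 5 min for 30 min; signal change normalized to 6.5 mM cAMP as full agonist.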
EPAC2 antagonist – EPAC2 (human) antagonism. Q8WZA2. EPAC2 GEF exchange of Rap1B-BODIPY-GDP, fluorescence. Potency, µM (series often up to 114 µM), without a hit: at the highest dose activity, negative = inhibition, usual class: inhibitors. hit rate 0.18% among 360,000. AID 720708; further: on the % scale 0 is the no-effect control and ±100 the full control effect; nearly all actives have a fitted effect of over 45% in size
Target sequence (Q8WZA2 whole entry, looked up): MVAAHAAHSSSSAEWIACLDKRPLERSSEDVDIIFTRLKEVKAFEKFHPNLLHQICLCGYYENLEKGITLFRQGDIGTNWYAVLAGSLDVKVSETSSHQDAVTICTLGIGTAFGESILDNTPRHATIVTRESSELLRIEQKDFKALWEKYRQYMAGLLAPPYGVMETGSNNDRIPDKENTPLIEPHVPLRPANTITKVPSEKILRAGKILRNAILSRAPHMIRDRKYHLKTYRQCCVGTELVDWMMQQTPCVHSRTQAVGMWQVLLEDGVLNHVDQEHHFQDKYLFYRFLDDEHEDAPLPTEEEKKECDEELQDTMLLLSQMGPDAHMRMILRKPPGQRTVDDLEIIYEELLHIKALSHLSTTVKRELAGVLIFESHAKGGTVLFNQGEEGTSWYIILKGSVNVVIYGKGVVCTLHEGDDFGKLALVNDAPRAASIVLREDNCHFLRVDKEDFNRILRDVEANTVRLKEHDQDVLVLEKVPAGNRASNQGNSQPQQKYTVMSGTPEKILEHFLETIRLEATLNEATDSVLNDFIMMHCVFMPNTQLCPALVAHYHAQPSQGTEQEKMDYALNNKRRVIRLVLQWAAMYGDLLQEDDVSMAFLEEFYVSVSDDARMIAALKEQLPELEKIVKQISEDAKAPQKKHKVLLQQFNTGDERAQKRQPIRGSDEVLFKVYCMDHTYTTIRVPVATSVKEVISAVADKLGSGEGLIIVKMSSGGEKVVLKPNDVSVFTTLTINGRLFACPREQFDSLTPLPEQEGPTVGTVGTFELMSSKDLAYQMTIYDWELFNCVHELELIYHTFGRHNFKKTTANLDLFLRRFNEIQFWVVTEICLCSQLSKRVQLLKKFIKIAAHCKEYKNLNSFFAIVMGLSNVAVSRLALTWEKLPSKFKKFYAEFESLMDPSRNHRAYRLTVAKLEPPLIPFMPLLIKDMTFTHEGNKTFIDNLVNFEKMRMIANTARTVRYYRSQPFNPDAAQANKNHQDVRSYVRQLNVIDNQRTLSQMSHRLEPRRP
EPAC2 ag – agonists of human EPAC2 (RAPGEF4). EPAC2 activation, biochemical qHTS; response scale: 100% = 6.5 mM cAMP response. hit rate 0.079% among 360,000. Potency, µM (highest dose often 154 µM), for inactives: at the highest dose activation, usual class: activators. Q8WZA2; further: nearly all actives have a fitted effect of over 50% in size
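qHTS, titration series. 100 nM EPAC2 / 250 nM Rap1B-BODIPY-GDP / 50 uM GDP; RT; ex 480/em 540 nm, 5-min reads to 30 min. Norm. to 6.5 mM cAMP = activation.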
VDR inh – blocks the human vitamin D receptor; Potency, µM, for inactives: max response, negative = inhibition, hits mostly inhibitors; AID 504847; P11473; hit rate 0.93% among 400,000; VDR-SRC2-3 peptide fluorescence polarization, 2 h; further: on the % scale 0 is the no-effect control and ±100 the full control effect
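Inhibition of the VDR/SRC2-3 peptide interaction is quantified by fluorescence polarization. Compounds (23 nl, pintool) incubate with the reagents for 2 hours at ambient room temperature.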
Numbers without * were called inactive; u = inconclusive; x = no result given; [ ] = dose if it differs, or a comment. The call rests on the fitted dose curve; in most records, active means well fitted curve in the direction sought with a large enough effect; inconclusive means small, poorly fitted or top-dose-only effect, or another doubt; inactive means no such curve, though single readings can be large; an effect the other way counts as inactive or inconclusive. Potency means the concentration at half of the fitted maximal effect.

SMILES	EPAC1 antagonist	USP1 inh	EPAC1 agonist	EPAC2 antagonist	EPAC2 ag	VDR inh
O=C(CCNC(=O)c1ccccc1Cl)N/N=C\c1ccc(O)cc1	-6%	-13%	-10%	6%	0%	22µM*
COc1ccc(S(=O)(=O)c2cn(CC(=O)Nc3cc(C)ccc3C)c3ccccc3c2=O)cc1	x	-19%	x	x	x	4%
CCCCCC[N+](C)(C)CCSSCC[N+](C)(C)CCCCCC	-11%	-12%	-5%	1%	9%	8.9µM*
CCCC[C@@H](C)/C=C(C)/C=C(\C)C(=O)NC1=C[C@@](O)(/C=C/C=C/C=C/C(=O)NC2=C(O)CCC2=O)[C@@H]2O[C@@H]2C1=O	x	x	x	x	x	2.2µM*
COc1ccc(CNc2nc3c(-c4ccc(C)cc4)nnn3c3ccccc23)cc1	x	-26%	x	x	x	-7%
O=C1NC(=S)SC1=Cc1ccc(Cl)cc1	u	-14%	-8%	50µM*	0%	-3%
Cc1ccc(S(=O)(=O)N2CCc3cc(C(=O)N(C)Cc4ccccc4)ccc32)cc1	x	-24%	x	x	x	-2%
CC(=O)[C@H]1[C@@H]2C(=O)N(c3cccc(Cl)c3)C(=O)[C@@H]2[C@H]2c3ccccc3C=CN21	-8%	10µM*	3%	0%	15%	7%
c1nc(NC2CC2)c2cc(-c3ccoc3)ccc2n1	x	x	x	x	x	40µM*
CCc1ccc2[nH]c(=O)c(CN(Cc3cccs3)Cc3nnnn3Cc3ccccc3)cc2c1	x	x	x	x	x	-10%
CCCCNC1=CC(=O)C(=O)c2ccccc21	u	25µM*	9%	-1%	8%	u
CCCCC/C=C\C\C=C/C=C/C=C/[C@@H](SC[C@H](NC(=O)CC[C@H](N)C(=O)O)C(=O)NCC(=O)O)[C@@H](O)CCCC(=O)O	x	x	x	x	x	2%
CCCc1c(OCC(O)COc2ccc3c(=O)cc(C(=O)O)oc3c2CCC)ccc(C(C)=O)c1O (stereo unspecified)	x	x	x	x	x	45µM*
N#CC1=C(S)N(c2ccccc2)C(c2ccc(-c3cccc(Cl)c3)o2)NC1=O (stereo unspecified)	-11%	-14%	-12%	-11%[57.1 µM]	-4%	u
C=C1C2CC[C@]3(CCC4[C@@]5(C)CCC[C@@]4(CN(CCO)C5)[C@@H]3C2)[C@@H]1O (stereo partly specified)	x	x	x	x	x	2%
S=c1nc(-c2ccco2)[nH][nH]1	14%	-10%	-6%	2%	-79%[15.6 µM]	2%
C[C@@H]1C(=O)O[C@H]2[C@H](O)[C@@]34[C@H]5CC(C(C)(C)C)[C@]36[C@H](OC(=O)[C@H]6O)O[C@]4(C(=O)O5)[C@@]12O (stereo partly specified)	x	x	x	x	x	5%
Cc1ccc(C(=O)NCC(=O)NCC(=O)OCC(=O)c2ccc([N+](=O)[O-])cc2)cc1	11%	-8%	2%	4%	-5%	79µM*
CC(=O)C1=C(C)NC2(O)c3ccccc3C(=O)C12O (stereo unspecified)	9%	-10%	-2%	1%	-1%	-18%
CC(=O)Oc1ccc(N2C(=O)C3C4C=CC(CO)(O4)C3C2=O)cc1 (stereo unspecified)	-5%	-20%	-5%	9%	6%	45µM*
O=C(C1=NN(c2ccccc2)C2C(=O)N(c3cccc(Cl)c3)C(=O)C12)c1ccccc1 (stereo unspecified)	50µM*	u	-82%	32%	10%	-11%
C=CCN(CC=C)C(=S)NC(=O)/C=C/c1ccccc1	11%	-14%	-5%	4%	3%	20µM*
COc1ccc(S(=O)(=O)N2CCOC23CCN(S(=O)(=O)c2cccs2)CC3)cc1	-4%	-18%	56µM*	4%	-1%	-2%
Cc1ccc(C)c(/C=C/C(=O)c2ccccc(=O)c2O)c1	-11%	-26%	4%	3%	2%	45µM*
CC(C)=CCn1cnc2c1C(NOCc1ccccc1)=NCN2	x	x	x	x	x	-8%
SMILES	EPAC1 antagonist	USP1 inh	EPAC1 agonist	EPAC2 antagonist	EPAC2 ag	VDR inh
C=C1C(=O)OC2C[C@@]3(C)CCCC(C)C3=CC12 (stereo partly specified)	x	x	x	x	x	40µM*
N#Cc1ccc(/C=C/C(=O)c2ccc3c(c2)OCO3)cc1	u	-13%	-11%	-7%	-5%	u
NC(N)=NCCC[C@H](NC(=O)[C@H](Cc1ccccc1)NC(=O)[C@@H]1CCCN1C(=O)[C@H](CO)NC(=O)[C@H](Cc1ccccc1)NC(=O)CNC(=O)[C@@H]1CCCN1C(=O)[C@@H]1CCCN1C(=O)[C@@H](N)CCCN=C(N)N)C(=O)O	x	x	x	x	x	2%
CCc1ccc2c(c1)c1nc(C)sc1n2CC(=O)OC	5%	-14%	0%	2%	1%	-2%
O=C(NCCCc1cnc[nH]1)NCCCN(Cc1ccc(Cl)cc1)c1ccc(Br)cn1	x	x	x	x	x	1%
CC(=O)C(=Nc1ccccc1Cl)NNc1ccc(Cl)cc1	-14%	-10%	18%	-3%	8%	45µM*
CCN(CC)c1ccc(C=Nc2ccccc2)c(O)c1	19%	-31%	0%	7%	2%	-17%
O=C(O)CCN1C(=O)/C(=C\c2cccc(Oc3ccccc3)c2)SC1=S	u	u	3%	79µM*	8%	35µM*
CCOC(=O)C(Oc1ccc2c(-c3ccccc3)cc(=O)oc2c1C)c1ccccc1 (stereo unspecified)	-20%	-19%	-1%	-1%	8%	u
O=C1CCCC(O)=C1C(C#Cc1ccccc1)C1=C(O)CCCC1=O	-19%	-2%	3%	-5%	10%	u
CC1(C)CC(=O)C(C(C#Cc2ccccc2)C2=C(O)CC(C)(C)CC2=O)=C(O)C1	17%	-2%	-3%	5%	7%	22µM*
CCc1ccc(C2CC(=O)N3CN(c4ccccc4)CSC3=C2C#N)cc1 (stereo unspecified)	u	-20%	-6%	-14%	20%	16µM*
O=[N+]([O-])c1ccc(NC(=S)N2CCN(c3ccc(F)cc3)CC2)cc1	-2%	-17%	-5%	7%	-3%	-10%
CN(C)C(=O)NC1c2ccccc2-c2ccccc21	2%	-19%	-1%	2%	6%	13%
COc1cccc(-n2nnnc2S(C)(=O)=O)c1	-2%	-10%	4%	-2%	12%	45µM*
CC1=CC(=O)OC1Cc1ccc2ccccc2n1 (stereo unspecified)	x	x	x	x	x	-4%
CCCCCCc1cc2cc(-c3nnc(-c4ccccc4OC)o3)c(=O)oc2cc1O	87%	14µM*	u	236%	-22%	0%
COc1ccccc1Cn1c(=O)oc2ccc(C)cc21	-14%	-19%	-7%	28µM*	6%	18%
OC[C@@H](O)C(O)[C@H](O)[C@H](O)CO (stereo partly specified)	x	x	x	x	x	4%
CCc1ccc(-n2nc(CO)c(C(=O)NCCCc3ccccc3)n2)cc1	x	-20%	x	x	x	-5%
CCNc1ncc2nc(-c3ccc(Cl)cc3)c(=O)n(-c3ccc(OC)cc3)c2n1	x	x	x	x	x	-13%
COCc1oc2ccc(NS(=O)(=O)c3ccc(C)cc3)cc2c1C(=O)OC	x	-22%	x	x	x	-12%

Source: PubChem (National Center for Advancing Translational Sciences (NCATS))
